The source of these data is PubChem BioAssay (NCATS).

Assay [1] can be described thus: qHTS of pediatric cancer cell lines to identify multiple opportunities for drug repurposing: Primary screen for Saos-2 cells (AID 1347097). Also: nearly all actives have a fitted effect of over 40% in size. Also: potency is read from the fitted curve at half-maximal effect. A digest of the protocol:
(§1)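 CRCs from 8- or 11-point titrations (lowest final 0.59 nM NPC, 0.78 nM MIPE). Cell viability: CellTiter-Glo after 48 h incubation, 15 min room-temperature development, luminescence imaging.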
For orientation: Quantitative high-throughput screening tests each substance at several concentrations.

Assay [2] in a line: qHTS of pediatric cancer cell lines to identify multiple opportunities for drug repurposing: Primary screen for NB1643 cells (AID 1347099). Also: nearly all actives have a fitted effect of over 50% in size. Also: potency is read from the fitted curve at half-maximal effect. A digest of the protocol: as §1
A short description of assay [3]: qHTS of pediatric cancer cell lines to identify multiple opportunities for drug repurposing: Primary screen for LAN-5 cells (AID 1347100). Also: potency is read from the fitted curve at half-maximal effect. A digest of the protocol:
(§2)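 Cells (500-1,000/well) in growth media were settled 5 h at 37 degrees C, then given compounds for 48 h. Viability was read as CellTiter-Glo luminescence. Primary runs used MIPE at 11 points (0.78 nM-46 µM) and NPC at 8 points (0.59 nM-46 µM); follow-ups used 11 points.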

Assay [4] is described as follows: qHTS of pediatric cancer cell lines to identify multiple opportunities for drug repurposing: Primary screen for OHS-50 cells (AID 1347103). Also: nearly all actives have a fitted effect of over 40% in size. Also: potency is read from the fitted curve at half-maximal effect. A digest of the protocol: (§3)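 Cells (500-1,000/well) rested 5 h, then received compounds for 48 h; metabolically active cells were measured by CellTiter-Glo luminescence. Final concentrations spanned up to 46 µM (MIPE, 11-point) or 0.59 nM-46 µM (NPC, 8-point) in primary screens, 11-point in follow-ups.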

Assay [5] can be described thus: qHTS of pediatric cancer cell lines to identify multiple opportunities for drug repurposing: Primary screen for RD cells (AID 1347104). Also: nearly all actives have a fitted effect of over 55% in size. Also: potency is read from the fitted curve at half-maximal effect. A digest of the protocol: as §1
Assay [6] is described as follows: qHTS of pediatric cancer cell lines to identify multiple opportunities for drug repurposing: Primary screen for control Hh wild type fibroblast cells (AID 1347106).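 Also: series mostly up to about 46 µM; a drop in luminescence marks cytotoxicity and a rise apparent proliferation; nearly all actives have a fitted effect of over 55% in size.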 A digest of the protocol: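 Viability after 48 h compound treatment at 37C, 500-1,000 cells/well, read as ATP luminescence with CellTiter-Glo. Primary screens used 11-point (MIPE, 0.78 nM-46 µM) or 8-point (NPC, 0.59 nM-46 µM) final concentrations; follow-up screens used 11-point dilutions.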

A short description of assay [7]: qHTS of pediatric cancer cell lines to identify multiple opportunities for drug repurposing: Primary screen for BT-12 cells (AID 1347101). Also: nearly all actives have a fitted effect of over 25% in size. Also: potency is read from the fitted curve at half-maximal effect. A digest of the protocol:
as §3

A short description of assay [8]: qHTS of pediatric cancer cell lines to identify multiple opportunities for drug repurposing: Primary screen for MG 63 (6-TG R) cells (AID 1347105). Also: nearly all actives have a fitted effect of over 50% in size. Also: potency is read from the fitted curve at half-maximal effect. Put shortly:
as §1

Assay [9] can be described thus: qHTS of pediatric cancer cell lines to identify multiple opportunities for drug repurposing: Primary screen for Rh18 cells (AID 1347102). Also: nearly all actives have a fitted effect of over 65% in size. Also: potency is read from the fitted curve at half-maximal effect. A digest of the protocol:
as §2

Records with an inconclusive call do not appear. Unmarked numbers belong to inactive results. Activity calls are given as the source filed them. Calls follow the shape of the dose curve; as a rule, active = well fitted curve in the direction sought with a large enough effect; inconclusive = small, poorly fitted or top-dose-only effect, or another doubt; inactive = no such curve, though single readings can be large; an effect the other way counts as inactive or inconclusive.

As for `CN1CCc2c(n(Cc3ccc(C(=O)NO)cc3)c3ccccc23)C1`, the Potency result in [1] and in [6] was “inactive” each time. For the same compound, the Potency was 11.8 µM (active) in assay [2], 16.6 µM (active) in [3], 21.7 µM (active) in assay [4] and 18.7 µM (active) in assay [5].

Consider `COc1cc([C@H]2Oc3cc([C@H]4Oc5cc(O)cc(O)c5C(=O)[C@H]4O)ccc3O[C@H]2CO)ccc1O`, for which the Potency entry in [1] and in assay [6] was “inactive” in each case. Moreover, the Potency in assay [2] was 23.5 µM (active).

Consider `CN(C)CCN(Cc1ccc(Cl)cc1)c1ccccn1`, for which the Potency entry in assay [1], in assay [7], in assay [8] and in assay [6] was “inactive” in each case. Besides, the Potency in assay [2] was 14.8 µM (active).

In the case of `N#CC(c1ccnc(NCCc2cccnc2)n1)c1nc2ccccc2s1` (stereo not given), the Potency in assay [1] is 18.7 µM (active); in assay [3], 16.6 µM (active); in [7], 21.7 µM (active); in assay [4] it was 19.3 µM (active).

As for `CC(C)(CO)[C@@H](O)C(=O)NCCC(=O)O`, the Potency entry in [1], in assay [3], in [7], in assay [9], in assay [5] and in [8] was “inactive” in each case. The Potency entry in assay [6] was “inactive”.

With `FC(F)(F)c1ccc(C=Cc2nc(COc3ccc(CCCCn4ccnn4)cc3)co2)cc1`, the Potency is 0.0332 µM (active) in [1]; 0.0059 µM (active) in assay [3]; 0.0061 µM (active) in assay [7]; 0.0077 µM (active) in [4]; 0.0118 µM (active) in [5]. The Potency entry in assay [6] is “inactive”.

As for `Cc1ccccc1-n1c(Cn2nc(-c3cccc(O)c3)c3c(N)ncnc32)nc2cccc(C)c2c1=O`, the Potency was 0.059 µM (active) in [1], 0.833 µM (active) in assay [2], 0.0385 µM (active) in [4] and 0.118 µM (active) in assay [5]. In addition, in [6], the Potency entry is “inactive”.

Consider `Cc1nc2c([nH]1)CCN(C(=O)c1ccc(NC(=O)c3ccccc3-c3ccccc3)cc1)c1ccccc1-2`, for which the Potency result in assay [1], in assay [2], in [3], in assay [9], in assay [8] and in [6] was “inactive” each time.

As to `C[C@]12C=CC(=O)C=C1CC[C@@H]1[C@@H]2[C@@H](O)C[C@@]2(C)[C@@H]1CC[C@]2(O)C(=O)CO`, the Potency result in assay [1], in assay [2], in assay [4], in assay [8] and in [6] was “inactive” in each case. Further, in [3], the Potency is 23.5 µM (active).

For the compound `O=c1cc(-c2ccc(O)c(O)c2)oc2cc(O)cc(O)c12`, the Potency entry in assay [1], in [3], in [7], in [9], in assay [5] and in [8] was “inactive” throughout. Also, the Potency result in [6] is “inactive”.

`O=C1CN2Cc3c(ccc(Cl)c3Cl)N=C2N1`: the Potency result in [1], in [2], in assay [8] and in assay [6] was “inactive” each time. For the same compound, the Potency in [4] is 21.7 µM (active).

Consider `NC[C@H]1O[C@H](O[C@@H]2[C@@H](O)[C@@H](O[C@H]3O[C@H](CO)[C@@H](O)[C@H](N)[C@@H]3O)[C@H](N)C[C@@H]2N)[C@H](O)[C@@H](O)[C@H]1O`, for which the Potency entry in [1], in assay [3], in assay [7], in assay [9], in [4] and in assay [5] was “inactive” in each case. Moreover, the Potency result in assay [8] and in assay [6] was “inactive” throughout.

`COc1cc(N2CCN(C)CC2)ccc1Nc1nc(N)c(C(=O)c2c(Cl)cccc2Cl)s1`: the Potency entry in assay [1], in [4], in assay [8] and in assay [6] was “inactive” in each case. Moreover, the Potency in assay [2] was 14.8 µM (active); in [3] it was 16.6 µM (active); in assay [5] it was 29.6 µM (active).

On to `CC(C)C[C@@H](C(=O)N[C@H](C(=O)OC1CCCC1)c1ccccc1)[C@H](O)C(=O)NO`, for which the Potency in [1] is 16.6 µM (active); in assay [2], 18.7 µM (active); in [3] it was 16.6 µM (active). Also, the Potency entry in assay [6] is “inactive”.

For the compound `CC(C)c1onc(-c2c(Cl)cccc2Cl)c1COc1ccc(C=Cc2cccc(C(=O)O)c2)c(Cl)c1`, the Potency entry in [1], in [2] and in [6] was “inactive” throughout. In [4], the Potency is 30.6 µM (active).

Consider `CCN(CC)CCCCNc1nc2cc(Cl)c(Cl)cc2nc1-c1ccc(-c2cccs2)s1`, for which the Potency in [1] is 18.7 µM (active); in assay [3], 26.4 µM (active); in assay [7], 34.3 µM (active); in assay [9], 18.7 µM (active); in [4], 19.3 µM (active); in [5], 18.7 µM (active). The Potency in assay [8] was 18.7 µM (active). Moreover, the Potency entry in assay [6] is “inactive”.

Take `CC[C@]1(O)C[C@H]2CN(CCC3=c4ccccc4=N[C]3[C@@](C(=O)OC)(c3cc4c(cc3OC)N(C)[C@H]3[C@@](O)(C(N)=O)[C@H](O)[C@]5(CC)C=CCN6CC[C@]43[C@@H]65)C2)C1`: the Potency in assay [1] was 0.148 µM (active); in assay [3] it was 0.0166 µM (active); in [7], 0.122 µM (active); in [4], 0.0685 µM (active); in assay [5], 0.0332 µM (active).

For the compound `Cc1cnc(-c2cc(N3CCN(C(=O)CCS(C)(=O)=O)CC3)ncc2Cl)c(C)c1`, the Potency result in assay [1], in assay [3], in assay [7], in assay [9], in [8] and in [6] was “inactive” in each case.

Consider `CCCCC(C=O)NC(=O)C(CC(C)C)NC(=O)OCc1ccccc1` (stereo not given), for which the Potency entry in assay [1], in [3], in assay [9], in assay [8] and in [6] was “inactive” each time. Besides, the Potency in [2] is 26.4 µM (active).

As to `COc1ccc(-c2oc3c(CC=C(C)C)c(O)cc(O)c3c(=O)c2O)cc1`, the Potency in assay [1] was 23.5 µM (active); in assay [2] it was 14.8 µM (active). The Potency entry in [7], in assay [9] and in assay [6] was “inactive” throughout.

For `CON(C)C(=O)N1N=C(c2cc(F)ccc2F)S[C@]1(CCCN)c1ccccc1`, the Potency in assay [1] was 0.001 µM (active); in assay [7] it was 15.3 µM (active); in assay [4], 0.001 µM (active). Besides, the Potency entry in [2] and in assay [6] was “inactive” in each case.

`CN(CC=CC#CC(C)(C)C)Cc1cccc2ccccc12`: the Potency entry in assay [1], in [3], in assay [7], in assay [9], in assay [4] and in assay [8] was “inactive” throughout. Besides, the Potency entry in assay [6] was “inactive”.

For the compound `CCOC(=O)[C@H](CCc1ccccc1)N[C@@H](C)C(=O)N1CCCC1C(=O)O` (stereo not given in full), the Potency result in [1], in assay [3], in assay [7], in assay [5] and in assay [8] was “inactive” throughout.
